# Source: PubChem BioAssay (National Center for Advancing Translational Sciences (NCATS))
# In the library only some 12% were active in any assay of this set; here they are far more common.
# BAZ2B block: BAZ2B (human) inhibition. AlphaScreen BAZ2B-H3K14Ac peptide displacement. actives 4.4% (n = 360,000). Potency, µM (top dose mostly 114 µM), for inactives: at the top dose activity change, negative = inhibition, most hits filed as inhibitors. AID 504333. Q9UIF8; note: % is set by controls: 0 for no effect and ±100 for the full control effect; nearly all actives have a fitted effect of over 60% in size
#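 In this displacement format the biotinylated H3(5-23) peptide acetylated at Lys14 serves as ligand at 50 nM, with BAZ2B at 50 nM in PBS pH 7.4 containing 0.01% Tween-20. Donor and acceptor beads are 10 ug/mL final.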
# JMJD2A Tudor: JMJD2A Tudor domain (human) inhibition; AlphaScreen JMJD2A-Tudor / H3K4me3 peptide binding; Potency, µM (top dose mostly 114 µM), inactives show at the highest dose activity change, negative = inhibition, hits mostly inhibitors; actives 4.4% (n = 390,000); AID 504339; note: % is set by controls: 0 for no effect and ±100 for the full control effect; nearly all actives have a fitted effect of over 50% in size
# PLK1 PBD inh: inhibitors of human PLK1 polo-box domain binding | actives 2.8% (n = 360,000) | Potency, µM, inactives show max response, negative = inhibition, usual class: inhibitors | P53350 | Plk1 PBD binding of FITC phosphopeptide, fluorescence polarization; note: series mostly up to about 57 µM; % is set by controls: 0 for no effect and ±100 for the full control effect; nearly all actives have a fitted effect of over 65% in size
# Sfp inh: Sfp phosphopantetheinyl transferase inhibition; Q9F4F7; Biochemical Sfp PPTase activity, qHTS; Potency, µM, without a hit: largest response in the series, negative = inhibition, hits mostly inhibitors; actives 3.5% (n = 310,000); AID 1490;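 note: the enzyme is Sfp with the accession as filed and its product quenches rhodamine fluorescence; 0% = enzyme reaction without inhibitor and -100% = no enzyme wells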
#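 Step 1, compound plus 15 nM Sfp-PPTase, 15 min, room temperature. Step 2, add rhodamine-CoA (5 uM) and BHQ-2-YbbR (12.5 uM). Step 3, read 525/598 nm fluorescence at 0 and 30 min.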
# G9a block: inhibitors of human histone lysine methyltransferase G9a | Q96KQ7 | G9a H3K9 monomethylation, AlphaScreen, 2 h | Potency, µM (titrated, usually from 102 µM), without a hit: top-dose activity, negative = inhibition, actives largely listed as inhibitors | actives 8.8% (n = 350,000); note: % is set by controls: 0 for no effect and ±100 for the full control effect; nearly all actives have a fitted effect of over 75% in size
#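 Readings reflect AlphaScreen signal from monomethyl-H3K9 antibody detection. HMT at 20 nM; substrate b-H3K9 500 nM; cofactor SAM 20 uM; 2 h RT reaction; compounds tested as titrations in qHTS with 15 min preincubation.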
# HP1b binding inh: inhibitors of HP1-beta chromodomain binding to methylated histone tails. actives 0.56% (n = 390,000). AlphaScreen HP1-beta / biotin-H3K9me3 peptide binding. Potency, µM (series often up to 114 µM), inactives show at the top dose activity change, negative = inhibition, usual class: inhibitors. P83916; note: nearly all actives have a fitted effect of over 70% in size
#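 AlphaScreen: HP1-beta (50 nM) preformed 30 min with biotin-H3(1-18)K9me3 peptide (50 nM) in PBS pH 7.4, 0.01% Tween-20. Compound added for 30 min at RT, then streptavidin donor/nickel chelate acceptor beads (10 ug/mL) for 30 min.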
# Numbers without * were called inactive; ? = inconclusive; · = no result shown; ! = not active in a repeat; [ ] = remark or other dose. Calls come from the whole dose curve; as a rule, active = well fitted curve in the direction sought with a large enough effect; inconclusive = small, poorly fitted or top-dose-only effect, or another doubt; inactive = no such curve, though single readings can be large; an effect the other way counts as inactive or inconclusive. Potency is the fitted concentration of half-maximal effect.
SMILES,BAZ2B block,JMJD2A Tudor,PLK1 PBD inh,Sfp inh,G9a block,HP1b binding inh
Cc1ccc(CS(=O)Cc2ccc(C(=O)NCc3ccccc3Cl)o2)cc1 (stereo not given),-4%,-10%,-12%,1%,79µM*!,30%
CC(C)CNC(=S)N(CCCO)Cc1cc2cc3c(cc2[nH]c1=O)OCO3,-8%,-10%,-6%,-4%,40µM*,37%
CC1(C2CCC3C4CCC5CC6(CCC5(C)C4C(=O)CC32C)OCCO6)OCCO1 (stereo not given),·,-23%,-8%,·,·,23%[57 µM]
Cc1cc(CNc2ncnc3ccc(-c4ccc5c(c4)OCO5)cc23)c(C)o1,·,-33%,·,·,·,·
COc1cc(N=Nc2c(O)c3ccccc3[nH]c2=O)c(OC)cc1N=Nc1ccccc1,?,?,-2%,-8%,45µM*,?
FC(F)(F)c1ccccc1-c1nccc(NCc2ccccc2)n1,·,·,·,9%,·,·
COc1ccccc1/C=C/C=N/n1c(-c2ccc(C)cc2)n[nH]c1=S,-28%,-31%,-26%,-19%,?,-19%
O=C(CSc1oc(-c2ccc(F)cc2)nc1S(=O)(=O)c1ccccc1)c1ccc(Cl)cc1,-3%,-1%,·,·,-28%[59 µM],22%
O=C(NCCOc1ccccc1F)c1cccc(S(=O)(=O)N2CCN(c3ccccc3)CC2)c1,-15%,-26%,-3%,·,40µM*,13%
CC1C2(C)OCC(C#N)(C(=N)O2)C1(C#N)C#N (stereo not given),1%,·,·,-3%,45µM*,·
Cc1cc(Nc2ccccc2Cl)n2nc(-c3ccco3)nc2n1,-5%,3%,·,·,0%[12.7 µM],33%
CN(C)c1ccc(C=Nc2ccccc2C(N)=O)cc1,·,-28%,-10%,6%,18µM*,6%
Cc1cccc(NC(=O)C2C(C(=O)O)C3C=CC2C32CC2)c1C (stereo not given),0%,-16%,-11%,?,-13%[59 µM],11%
CC(C)(C)c1ccc(C(=O)NCCCNC(=O)c2cccnc2)cc1,-3%,-6%,2%,2%,14%,15%
O=C(O)CCc1ccc(-c2ccc(Cl)cc2)n1CC(=O)O,-32%,?,-22%,-18%,45µM*,25%
COc1cc(/C=N/n2c(C)nc3ccccc3c2=O)cc(OC)c1O,-27%,-22%,-3%,-3%,13µM*,44%
C/C(Cc1ccccc1)=N\NC(=O)CNC(=O)c1ccc(Br)cc1,-1%,-28%,27µM*,6%,-2%[59 µM],3%
CCc1ccc(S(=O)(=O)c2cn(Cc3ccc(OC)cc3)c3cc(OC)c(OC)cc3c2=O)cc1,-2%,-11%,·,·,3%[59 µM],50%
O=C(NCCc1ccccc1)c1cnc2n(c1=O)CCS2,·,-12%,-14%,9%,-43%,6%
CCC(C)c1cc([N+](=O)[O-])cc([N+](=O)[O-])c1OC(=O)OC(C)C (stereo not given),·,·,·,-12%,·,·
CC(C)COC(=O)N(C)C[C@H]1OCc2cnnn2CCCC(=O)N([C@H](C)CO)C[C@H]1C,·,·,-11%,·,·,·
CC(C)Nc1ccc(-c2nc(-c3ccncc3)no2)cc1[N+](=O)[O-],-20%,-13%,·,·,-14%[59 µM],22%
CCOC(=O)C1CCN(C(=O)CN2c3ccc(CC)cc3-c3ccccc3S2(=O)=O)CC1,-17%,-23%,·,·,-31%[59 µM],34%
O=C1CC(N2CCN(S(=O)(=O)c3ccccc3F)CC2)C(=O)N1c1ccc(F)cc1F (stereo not given),·,-7%,-7%,·,·,41%
COc1ccccc1-c1noc(CCC(=O)Nc2ccccc2Cl)n1,38%,-22%,-11%,10µM*,2.8µM*,18%
SMILES,BAZ2B block,JMJD2A Tudor,PLK1 PBD inh,Sfp inh,G9a block,HP1b binding inh
CCC(C)c1cc([N+](=O)[O-])cc([N+](=O)[O-])c1OC(C)=O (stereo not given),·,·,·,1%,·,·
CCCC1NC(C(=O)O)Cc2c1[nH]c1ccccc21 (stereo not given),-4%,16µM*,19µM*,-17%,·,-4%
COc1cc(CC(=O)NC(c2ccccc2)c2ccccc2)cc(OC)c1OC,-3%,?,21µM*,4%,7%[59 µM],-6%
Cc1cccc(-n2c(=O)c3c4c(sc3n3cnnc23)CCCC4)c1,-10%,-15%,·,·,-35%[59 µM],26%
O=C(CCC(=O)N1CCN(Cc2ccccc2)CC1)Nc1nnc(C2CCCCC2)s1,-7%,-15%,-5%,6%,3%[0.0925 µM],23%
CCC1Oc2ccc(Cl)cc2N(CC(=O)NCCc2ccc(Cl)cc2)C1=O (stereo not given),0%,-16%,·,·,-6%[59 µM],35%
CCOC(=O)N1CCN(C(=O)Nc2ccccc2Cl)CC1,-2%,-17%,-6%,5%,3%[59 µM],19%
CC(C)(C)c1ccc(/C=N/Nc2cccc(C(=O)O)c2)cc1,-24%,-33%,?,13%,28µM*,15%
CCOc1ccccc1NC(=O)C(NS(=O)(=O)c1ccc2c(c1)CCC(=O)N2)c1ccccc1 (stereo not given),-23%,-18%,·,·,-20%[59 µM],14%
Cc1cc2c(n1-c1ccc(C(=O)O)cc1)CCCCC2,13µM*,·,·,-13%,7.9µM*,·
COC(=O)c1ccc(C)c(NC(=O)CCc2ccc(OC)cc2)c1,-6%,-18%,-8%,89µM*,-6%[59 µM],22%
O=C(NCc1cccc(Br)c1)c1ccc(NC(=O)N2CCCCc3ccccc32)cc1,7%,-18%,·,·,52%[59 µM],14%
CC1(C)Cc2c(C#N)c(N3CCN(C(=O)c4ccccc4)CC3)nc(-c3ccco3)c2CS1,50µM*,-34%,?,20µM*,14µM*,-1%
CCOC(=O)c1[nH]c2ccccc2c1NC(=S)Nc1cc(C)ccc1C,?,?,?,40µM*,45µM*,-6%
COc1cccc(C(c2c(C)[nH]n(-c3ccccc3)c2=O)c2c(C)[nH]n(-c3ccccc3)c2=O)c1O,-32%,?,21µM*,15%,18%,-3%
Cc1ccc(S(=O)(=O)N2CCOCC2)cc1NC(=O)CSc1ccccn1,-19%,-12%,30µM*,-13%,?,11%
O=C(CSc1ncn[nH]1)Nc1cc(S(=O)(=O)N2CCCC2)ccc1Cl,·,-18%,30µM*,-13%,?,18%
Cc1cc(C)cc(NC(=O)Cn2c(=O)n(-c3ccc(C)c(C)c3)c(=O)c3oc4ccccc4c32)c1,-9%,-31%,·,·,-9%[59 µM],3%
Cc1cc(NC(=O)C2CCCCC2)ncc1NC(=O)c1ccccn1,?,-5%,-8%,-13%,·,43%
O=C1CCCc2c1nc(-c1ccccc1F)n2O,-21%,-3%,-5%,7%,?,64%
